Experimental data taken from PubChem BioAssay (EPA / NIEHS).
Active and inactive are the calls of the source. The calls were made as follows: active = hit-call score of the fitted dose curve at least 0.9, where 1 is the maximum; inactive = score below 0.9.

Key:
[1] = ATG_DR4_LXR_CIS: Attagene CIS-FACTORIAL HepG2 Assay for human Liver X Receptor (LXR), DR4 submotif (AID 2282929); conditions: HepG2 Attagene DR4 cis-reporter, mRNA transcription; AC50: actives raise or lower the signal unless noted; outcome: actives raise or lower the signal unless noted
Outline: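 Cells were transfected with multiple reporter transcription units, exposed to chemicals for 24 hours, then lysed for RNA. Reporter mRNA induction was measured by RT-PCR with capillary electrophoresis detection and fitted in both directions relative to DMSO.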

[2] = molecular target: Aryl hydrocarbon receptor (Homo sapiens) (UniProt P35869); assay: ATG_Ahr_CIS: Attagene CIS-FACTORIAL HepG2 Assay for human Aryl Hydrocarbon Receptor (Ahr) (AID 2282930); conditions: HepG2 AhR cis-factorial reporter transcription; actives raise or lower the signal
Chain of Aryl hydrocarbon receptor (Homo sapiens) (P35869 whole entry, looked up): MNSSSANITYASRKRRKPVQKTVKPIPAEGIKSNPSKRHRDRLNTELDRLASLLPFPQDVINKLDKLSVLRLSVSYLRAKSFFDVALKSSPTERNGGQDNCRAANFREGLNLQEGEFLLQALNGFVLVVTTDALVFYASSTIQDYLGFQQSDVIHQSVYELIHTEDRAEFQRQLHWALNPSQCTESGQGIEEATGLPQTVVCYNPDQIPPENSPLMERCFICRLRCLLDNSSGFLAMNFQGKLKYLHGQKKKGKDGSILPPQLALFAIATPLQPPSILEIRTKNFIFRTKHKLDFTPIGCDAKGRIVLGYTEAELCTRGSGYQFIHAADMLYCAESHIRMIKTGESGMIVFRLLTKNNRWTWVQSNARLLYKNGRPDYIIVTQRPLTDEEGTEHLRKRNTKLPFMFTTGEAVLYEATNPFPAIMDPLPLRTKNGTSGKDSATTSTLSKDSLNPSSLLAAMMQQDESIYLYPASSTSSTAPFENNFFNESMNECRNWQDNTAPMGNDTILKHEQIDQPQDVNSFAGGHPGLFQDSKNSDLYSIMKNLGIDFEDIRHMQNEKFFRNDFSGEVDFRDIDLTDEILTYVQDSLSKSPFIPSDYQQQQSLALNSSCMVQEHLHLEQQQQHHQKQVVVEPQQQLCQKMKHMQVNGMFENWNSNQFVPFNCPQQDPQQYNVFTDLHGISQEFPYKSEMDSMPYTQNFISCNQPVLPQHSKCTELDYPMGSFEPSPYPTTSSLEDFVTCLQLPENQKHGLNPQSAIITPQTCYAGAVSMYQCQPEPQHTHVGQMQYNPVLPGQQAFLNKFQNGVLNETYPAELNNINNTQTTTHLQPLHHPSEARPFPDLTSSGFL
Outline: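 Following 24 h of chemical dosing, transfected HepG2 liver cells with cis-driven reporter units were lysed for RNA; reporter mRNA was quantified via RT-PCR and capillary electrophoresis, and responses fitted bidirectionally from DMSO.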

[3] = ATG_AP_1_CIS: Attagene CIS-FACTORIAL HepG2 Assay for human Activator Protein 1 (AP-1) (AID 2282931); conditions: HepG2 Attagene cis-factorial AP-1 reporter mRNA; actives raise or lower the signal
Outline: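 Endogenous transcription-factor activity in human HepG2 liver cells is read through a cis-promoter reporter transcript, sampled 24 h after dosing. Detection uses RT-PCR with capillary electrophoresis; values come from bidirectional fitting relative to DMSO.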

[4] = ATG_AP_2_CIS: Attagene CIS-FACTORIAL HepG2 Assay for human Activator Protein 2 (AP-2) (AID 2282932); conditions: HepG2 AP-2 cis-reporter, Attagene transcription factor profiling; AC50: actives raise or lower the signal unless noted; outcome: actives raise or lower the signal unless noted
Outline: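 HepG2 cells were transiently transfected with multiple cis-promoter reporter transcription units and dosed for 24 h. Reporter mRNA was measured by RT-PCR with capillary electrophoresis fluorescence; bidirectional fits relative to DMSO baseline.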

[5] = ATG_BRE_CIS: Attagene CIS-FACTORIAL HepG2 Assay for human Bone Morphogenetic Protein (BMP) Response Element (BRE) (AID 2282933); conditions: HepG2 BMP response element reporter, Attagene transcription factor profiling; actives raise or lower the signal
Outline: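 Gain- or loss-of-signal was derived by bidirectional fitting against DMSO controls. The signal came from reporter mRNA, measured by RT-PCR and capillary electrophoresis, in HepG2 cells transiently carrying multiple reporter units and dosed for 24 h.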

[6] = molecular target: Transcription factor E2F1 (Homo sapiens) (UniProt Q01094); assay: ATG_E2F_CIS: Attagene CIS-FACTORIAL HepG2 Assay for human E2F Transcription Factor 1 (AID 2282935); conditions: HepG2 Attagene cis-reporter, E2F reporter RNA transcripts; actives raise or lower the signal
Chain of Transcription factor E2F1 (Homo sapiens) (Q01094 whole entry, looked up): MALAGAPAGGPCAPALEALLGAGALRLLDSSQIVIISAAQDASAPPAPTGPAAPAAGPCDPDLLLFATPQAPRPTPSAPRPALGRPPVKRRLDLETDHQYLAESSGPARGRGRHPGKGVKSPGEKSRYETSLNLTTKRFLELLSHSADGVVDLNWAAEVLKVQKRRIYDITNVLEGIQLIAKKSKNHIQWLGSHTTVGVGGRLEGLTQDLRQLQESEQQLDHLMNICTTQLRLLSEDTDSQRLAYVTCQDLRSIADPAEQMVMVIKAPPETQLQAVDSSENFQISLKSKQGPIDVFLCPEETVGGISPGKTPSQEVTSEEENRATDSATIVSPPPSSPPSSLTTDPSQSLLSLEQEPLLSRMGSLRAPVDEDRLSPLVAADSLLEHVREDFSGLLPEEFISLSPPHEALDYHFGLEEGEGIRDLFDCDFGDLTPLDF
Outline: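 HepG2 cells transiently transfected with multiplexed cis-element reporter units, dosed for 24 h. Reporter mRNA measured by RT-PCR, 6-FAM primer-extension labeling, HpaI digestion and capillary electrophoresis; bidirectional fit versus DMSO baseline.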

[7] = ATG_E_Box_CIS: Attagene CIS-FACTORIAL HepG2 Assay for human Enhancer Box (E-box) (AID 2282936); conditions: HepG2 E-box cis-reporter transcription, actives raise or lower the signal
Outline: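 HepG2 cells transiently transfected with multiplexed cis-element reporter units sensing endogenous transcription factor activity; 24 h compound exposure. Reporter mRNA measured by RT-PCR, 6-FAM primer extension, HpaI digestion and capillary electrophoresis; bidirectional fit versus DMSO.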

[8] = ATG_M_61_CIS: Attagene CIS-FACTORIAL HepG2 Assay for M61 Transcription Factor (Internal Marker) (AID 2282937); conditions: HepG2 Attagene CIS-FACTORIAL M61 internal marker reporter; actives raise or lower the signal
Outline: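 Cells were transfected with reporter units under cis-regulatory promoters, treated with chemicals for 24 h, then lysed for RNA. Reporter transcripts were quantified by RT-PCR and capillary electrophoresis, and activity was fitted bidirectionally against DMSO.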

[9] = ATG_EGR_CIS: Attagene CIS-FACTORIAL HepG2 Assay for human Early Growth Response 1 (EGR1) (AID 2282938); conditions: HepG2 Attagene CIS-FACTORIAL EGR reporter mRNA; actives raise or lower the signal
Outline: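 Endogenous TF activity in HepG2 liver cells was gauged through cis-promoter reporter constructs transiently transfected. After 24 h dosing, reporter mRNA was quantified by RT-PCR and capillary electrophoresis, and curves fitted in both directions versus DMSO.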

[10] = ATG_M_19_CIS: Attagene CIS-FACTORIAL HepG2 Assay for M19 Transcription Factor (Internal Marker) (AID 2282939); conditions: HepG2 Attagene CIS-FACTORIAL M19 internal marker reporter; actives raise or lower the signal
Outline: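 Following a 24 h exposure, RNA from transfected HepG2 cells was reverse-transcribed, PCR-amplified with reporter-specific primers, end-labelled with 6-FAM and HpaI-digested before capillary separation. Values represent gain or loss versus DMSO.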

[11] = ATG_ERE_CIS: Attagene CIS-FACTORIAL HepG2 Assay for Estrogen Response Element (ERE) (AID 2282940); conditions: HepG2 ERE cis-reporter, Attagene RNA transcript; actives raise or lower the signal
Outline: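 HepG2, transient cis-reporter units, 24 h exposure. RNA isolated, oligo(dT) RT, reporter-specific PCR, FAM extension, HpaI cut, CE detection. Gain/loss-of-signal vs DMSO.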

[12] = ATG_Ets_CIS: Attagene CIS-FACTORIAL HepG2 Assay for human Erythroblast Transformation Specific (ETS) (AID 2282941); conditions: HepG2 ETS cis-reporter transcription; AC50: actives raise or lower the signal unless noted; outcome: actives raise or lower the signal unless noted
Outline: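 After transient cis-reporter transfection, HepG2 cells receive test chemical for 24 h. Reporter mRNA levels, measured by RT-PCR and capillary electrophoresis fluorescence, are analysed bidirectionally relative to the DMSO baseline.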

[13] = ATG_FoxO_CIS: Attagene CIS-FACTORIAL HepG2 Assay for human Forkhead box O (FoxO) (AID 2282943); conditions: HepG2 Attagene cis-reporter, FoxO element, mRNA; actives raise or lower the signal
Outline: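 24 h chemical exposure, HepG2 with transient cis-MRTU transfection. RNA extraction, oligo(dT) RT, reporter-specific PCR, primer-extension labelling, HpaI digestion, CE fragment analysis; bidirectional fit, DMSO baseline.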

[14] = ATG_GATA_CIS: Attagene CIS-FACTORIAL HepG2 Assay for human GATA Binding Protein (AID 2282944); conditions: HepG2 GATA cis-element reporter, Attagene multiplex mRNA; actives raise or lower the signal
Outline: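 DMSO serves as negative control and baseline for bidirectional fitting of reporter mRNA changes. HepG2 cells bearing transiently transfected cis-promoter reporters were exposed 24 h; transcripts detected via RT-PCR and capillary electrophoresis.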

[15] = ATG_GLI_CIS: Attagene CIS-FACTORIAL HepG2 Assay for human Zinc Finger Protein GLI1 (AID 2282945); conditions: HepG2, Attagene cis-factorial reporter mRNA, GLI element; actives raise or lower the signal
Outline: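 HepG2 cells transiently transfected with cis-promoter multiplexed reporter units report endogenous transcription factor activity. After 24 h chemical exposure, reporter mRNA was quantified by RT-PCR, 6-FAM labelling, HpaI digestion and capillary electrophoresis, with bidirectional fitting against DMSO.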

[16] = molecular target: Bile acid receptor (Homo sapiens) (UniProt Q96RI1); assay: ATG_IR1_CIS: Attagene CIS-FACTORIAL HepG2 Assay for human Nuclear Receptor Subfamily 1 Group H Member 4 (NR1H4), IR1 submotif (AID 2282946); conditions: IR1 reporter transcription, actives raise or lower the signal
Chain of Bile acid receptor (Homo sapiens) (Q96RI1 whole entry, looked up): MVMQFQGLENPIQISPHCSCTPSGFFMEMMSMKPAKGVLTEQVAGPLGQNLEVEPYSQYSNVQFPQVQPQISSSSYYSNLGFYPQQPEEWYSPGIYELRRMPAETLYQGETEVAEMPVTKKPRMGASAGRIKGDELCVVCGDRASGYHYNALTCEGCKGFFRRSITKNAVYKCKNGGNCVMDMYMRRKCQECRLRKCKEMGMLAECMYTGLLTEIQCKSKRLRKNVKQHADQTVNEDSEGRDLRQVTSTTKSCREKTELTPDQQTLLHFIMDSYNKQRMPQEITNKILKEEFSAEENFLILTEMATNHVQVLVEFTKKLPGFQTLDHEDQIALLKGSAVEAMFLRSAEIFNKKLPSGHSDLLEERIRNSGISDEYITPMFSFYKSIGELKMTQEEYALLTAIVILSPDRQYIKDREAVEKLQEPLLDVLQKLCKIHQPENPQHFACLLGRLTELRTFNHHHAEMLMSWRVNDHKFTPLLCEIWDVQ
Outline: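 Transient MRTU transfection, HepG2; 24 h dosing; RNA → RT-PCR → 6-FAM primer extension → HpaI digest → capillary electrophoresis fluorescence. Gain/loss of signal fitted relative to DMSO.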

[17] = ATG_GRE_CIS: Attagene CIS-FACTORIAL HepG2 Assay for human Glucocorticoid Response Elements (GRE) (AID 2282947); conditions: HepG2 GRE cis-reporter, Attagene multiplex mRNA; AC50: actives raise or lower the signal unless noted; outcome: actives raise or lower the signal unless noted
Outline: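 HepG2 cells transiently transfected with multiple cis-promoter reporter units measure endogenous TF activity; 24 h compound exposure. Reporter mRNA quantified by RT-PCR, FAM labelling, HpaI digestion and capillary electrophoresis; bidirectional fit vs DMSO baseline.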

[18] = ATG_ISRE_CIS: Attagene CIS-FACTORIAL HepG2 Assay for human Interferon Regulatory Factor 1 (IRF1) binding to an Interferon-Stimulated Response Element (ISRE) (AID 2282948); conditions: HepG2 ISRE cis-reporter (Attagene), mRNA transcription readout; actives raise or lower the signal
Outline: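 Quantitation relies on labelled RT-PCR fragments separated by capillary electrophoresis. Human HepG2 cells bearing cis-promoter reporter constructs were treated 24 h; DMSO served as baseline for bidirectional fitting.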

[19] = molecular target: Hepatocyte nuclear factor 3-beta (Homo sapiens) (UniProt Q9Y261); assay: ATG_FoxA2_CIS: Attagene CIS-FACTORIAL HepG2 Assay for human Forkhead box A2 (FOXA2) (AID 2282942); conditions: HepG2 cis-reporter transcription factor activity, 24 h; actives raise or lower the signal
Chain of Hepatocyte nuclear factor 3-beta (Homo sapiens) (Q9Y261 whole entry, looked up): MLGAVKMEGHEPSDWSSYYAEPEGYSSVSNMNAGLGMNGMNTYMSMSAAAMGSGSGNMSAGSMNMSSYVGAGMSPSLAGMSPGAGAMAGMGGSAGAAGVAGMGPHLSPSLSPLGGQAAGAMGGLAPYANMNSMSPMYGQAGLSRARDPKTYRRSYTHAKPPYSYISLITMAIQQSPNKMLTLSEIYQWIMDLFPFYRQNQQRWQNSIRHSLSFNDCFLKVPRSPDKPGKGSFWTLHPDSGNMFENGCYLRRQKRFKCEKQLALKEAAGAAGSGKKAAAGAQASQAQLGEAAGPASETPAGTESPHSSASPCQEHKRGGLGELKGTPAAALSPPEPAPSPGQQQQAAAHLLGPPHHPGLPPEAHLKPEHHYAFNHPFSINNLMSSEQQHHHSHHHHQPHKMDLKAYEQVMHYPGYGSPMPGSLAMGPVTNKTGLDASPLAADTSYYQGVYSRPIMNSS
Outline: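 Endogenous transcription factor activity was read in HepG2 cells carrying transiently transfected cis-promoter reporter units. After 24 h dosing, reporter mRNA was quantified by RT-PCR and capillary electrophoresis, and values fitted bidirectionally versus DMSO.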

[20] = molecular target: Retinoic acid receptor alpha (Homo sapiens) (UniProt P10276); assay: ATG_DR5_RAR_CIS: Attagene CIS-FACTORIAL HepG2 Assay for human Retinoic Acid Receptor Alpha (RARE), DR5 submotif (AID 2282934); conditions: HepG2 Attagene cis-factorial RARE DR5 reporter, mRNA; actives raise or lower the signal
Chain of Retinoic acid receptor alpha (Homo sapiens) (P10276 whole entry, looked up): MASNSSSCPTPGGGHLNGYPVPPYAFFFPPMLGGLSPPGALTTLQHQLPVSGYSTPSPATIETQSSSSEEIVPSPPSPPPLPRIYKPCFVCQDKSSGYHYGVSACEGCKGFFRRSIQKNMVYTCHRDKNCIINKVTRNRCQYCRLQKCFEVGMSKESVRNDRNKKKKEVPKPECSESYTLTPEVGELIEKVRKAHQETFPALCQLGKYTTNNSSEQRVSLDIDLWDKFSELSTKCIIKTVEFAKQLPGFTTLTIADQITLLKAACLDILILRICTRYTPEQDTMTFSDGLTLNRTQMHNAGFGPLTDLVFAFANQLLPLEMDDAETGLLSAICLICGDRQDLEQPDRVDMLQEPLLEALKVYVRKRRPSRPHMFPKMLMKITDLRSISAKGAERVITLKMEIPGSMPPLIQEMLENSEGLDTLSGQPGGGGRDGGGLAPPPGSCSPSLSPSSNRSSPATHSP
Outline: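 Transfected HepG2 reporter cells are exposed to chemicals for 24 h. Then RNA is extracted and the DR5 element reporter transcript is measured by RT-PCR and capillary electrophoresis, with bidirectional curve fitting relative to DMSO.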

Measured: outcome

CC(C)(c1ccc(Oc2ccc(N)cc2)cc1)c1ccc(Oc2ccc(N)cc2)cc1
not listed: [19] | [20]
inactive: all other assays above

C=CC(=C)CC/C=C(\C)CCC=C(C)C
not listed: [7] | [20]
inactive: all other assays above

CCCCC=O
not listed: [2] | [11] | [20]
inactive: all other assays above

CCCCCCCCCCCCCCC
not listed: [2] | [10] | [11] | [16] | [19]
inactive: all other assays above
